Most compounds without a hit are left out; they make up all but 2.4% or so of the library.
Arbovirus inh: antivirals against arbovirus infection, primary screen, cell-based, full library, 10K replicate subset; inhibition, % at 10 µM; actives 0.37% (n = 200,000); arbovirus infection cell-based antiviral screen; in the data active = inhibition above about 30%
p97 inhibitor: inhibitors of human p97 ATPase, primary screen, biochemical. recombinant p97 ATPase, Kinase-Glo ATP luminescence, 3 h. inhibition, % at 8 µM. actives 0.42% (n = 220,000); in the data active = inhibition above about 15%;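 note: 0% = DMSO vehicle and 100% = wells lacking enzyme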
EP2 antag: human EP2 receptor antagonists, primary screen, TR-FRET cAMP, C6 glioma cells; Prostaglandin E2 receptor EP2 subtype (Homo sapiens), P43116; C6 glioma cells expressing human EP2; cells stimulated with saturating PGE2; inhibition, % at 25 µM; actives 0.52% (n = 260,000);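 active = percent inhibition above 40 after rounding to a whole number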;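 note: rat C6 glioma host cells with rolipram phosphodiesterase inhibitor present; the protocol text gives 20 µM as final concentration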
Target sequence (P43116 whole entry, looked up): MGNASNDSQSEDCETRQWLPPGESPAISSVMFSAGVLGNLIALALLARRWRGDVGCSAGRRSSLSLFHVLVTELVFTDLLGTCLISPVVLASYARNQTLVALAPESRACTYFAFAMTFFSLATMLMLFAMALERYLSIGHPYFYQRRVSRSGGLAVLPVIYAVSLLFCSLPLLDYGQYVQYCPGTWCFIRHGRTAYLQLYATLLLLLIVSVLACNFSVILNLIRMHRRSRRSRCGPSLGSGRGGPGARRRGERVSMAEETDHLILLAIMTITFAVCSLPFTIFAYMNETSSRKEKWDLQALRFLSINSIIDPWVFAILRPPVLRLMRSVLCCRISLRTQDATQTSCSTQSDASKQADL
Hck-Nef inh: inhibitors of Nef-activated human Hck kinase, primary screen, biochemical, Z-Lyte FRET, 384-well, Hck-YEEI; Tyrosine-protein kinase HCK (Homo sapiens), P08631; Recombinant Hck-YEEI plus Nef, Z-Lyte FRET kinase assay; inhibition, % at 20 µM; actives 0.68% (n = 220,000); AID 463187, 2010;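 active = Hck-Nef kinase inhibition above about 50%, limit read from the data; inactive = inhibition below that limit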;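 note: 0% = DMSO with Hck plus Nef and 100% = Hck alone without Nef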
EP2 mod: EP2 receptor modulators, cAMP readout, primary screen, cell-based, HTRF cAMP, PGE2 stimulation. actives 0.83% (n = 260,000). EP2-expressing cells, cAMP HTRF FRET, PGE2 co-stimulation. Prostaglandin E2 receptor EP2 subtype (Homo sapiens), P43116. induction, % at 25 µM;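 active = compounds whose cAMP rise, as percent of the full-agonist control response, exceeds 60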;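 note: rat C6 glioma line stably carrying human EP2 under a CMV promoter; the protocol text gives 20 µM as final concentration; 100% = response of wells given 1 µM PGE2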
Hck Nef conf: retest of Hck:Nef kinase inhibitor hits, confirmation, biochemical, Z-Lyte FRET, 384-well, p-Tyr peptide counterscreen. Recombinant Hck-YEEI:Nef, Z-Lyte FRET kinase assay. actives 28% (n = 1,300). calls only at 10 µM. shares compounds with Hck-Nef inh;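 active = average inhibition of at least 50%, with Z-scores no higher than 3 in both the phospho-tyrosine peptide and fluorescence counterscreens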
An asterisk follows results filed as active; i = inactive; nt = no result given; + = active, no number.

SMILES	Arbovirus inh	p97 inhibitor	EP2 antag	Hck-Nef inh	EP2 mod	Hck Nef conf
CCOC(=O)Cc1c(C)c2ccc(N(CC)CC)cc2oc1=O	-4	0	nt	107*	-6	nt
CCOC(=O)CSc1ccc(C(=O)Nc2ccc(OC)cc2)cn1	-1	-4	28	-30	4	nt
COc1ccc(NS(=O)(=O)c2cccc(C(=O)N/N=C(\C)c3ccc(-n4ccnc4)cc3)c2)cc1	5	3	10	59*	-43	i
N#C/C(=C\c1ccc(OC(=O)c2cccs2)cc1)c1nc2ccccc2[nH]1	2	-2	14	57*	-80	+
Cc1nc(C)c(CC(=O)N2CCc3c([nH]c4ccccc34)C2c2ccccn2)s1 (stereo unspecified)	-1	7	5	+	-14	i
C=CCn1c(SCC(=O)Nc2cccc(F)c2)nc2sc3c(c2c1=O)CCC3	nt	nt	29	nt	-119	nt
Cc1cc(C)c2c(c1)cc(C)c1nnc(SCC(=O)NC3CCCCC3)n12	nt	nt	9	nt	-2	nt
COC(=O)CSc1nc(-c2ccccc2)nc2ccc(F)cc12	0	2	4	0	36	nt
N#Cc1ccccc1NC(=O)c1ccccc1OCC(=O)NCc1ccco1	31*	-3	3	7	0	nt
CCOC(=O)c1cc(-c2ccccc2)sc1NC(=O)COC(=O)c1cccc(S(N)(=O)=O)c1	-1	1	8	58*	-35	+
CCN(CC)c1c(-c2ccccc2)c2cc(C)ccc2[nH]c1=O	5	-5	10	2	61*	nt
Cc1ccc(C(=O)O)cc1NC(=S)NC(=O)Cc1ccccc1	4	4	9	0	2	nt
CCCCc1cc(=O)oc2cc(O)cc(O)c12	-9	8	8	-41	7	nt
C=CCNC(=O)CSc1nc2c(C)cc(C)cc2cc1C#N	nt	nt	13	nt	34	nt
CNc1ccc(Br)cc(C(=O)/C=C/c2ccc(OC)cc2)c1=O	8	5	7	28	-3	nt
CCNc1nc(SCc2ccccc2)nc(N2CCOCC2)n1	9	0	7	2	63*	nt
CCOC(=O)c1sc(Nc2nc3c(OC)cccc3s2)nc1C	-10	2	11	67*	-23	i
CCn1c(SCC(=O)N2CCCCC2C)nnc1-c1ccc(S(=O)(=O)N2CCCC2)cc1 (stereo unspecified)	nt	nt	8	nt	-36	nt
CC1=NOC(=O)/C1=C\c1ccc(-c2ccc(Br)cc2)o1	-22	3	76*	113*	-69	i
CC1=NNC(=O)/C1=C\c1cn(-c2ccccc2)nc1-c1ccc(F)cc1	-30	2	14	86*	-29	+
COc1ccc(/C=c2\s/c(=C\C(=O)C(C)(C)C)[nH]c2=O)cc1O	nt	7	8	71*	-4	+
CC(C)(C)c1ccc(S(=O)(=O)/C=C/C#N)cc1	nt	nt	97*	nt	-20	nt
COc1cccc(/C=N/NC(=O)c2cnn(-c3ccccc3)c2N)c1	nt	9	4	94*	-30	i
Nc1c2c(=O)oc(-c3ccccc3)cc2nn1-c1ccccc1	-28	3	nt	67*	29	i
Cc1ccc(C2(NCc3ccnc(N4CCCC4)n3)CC2)cc1	nt	nt	7	nt	17	nt
N#Cc1ccc(Cl)cc1NC(=O)CSc1nc2nc(-c3cccs3)cc(C(F)(F)F)c2c(=O)[nH]1	nt	6	17	67*	36	i
CC(C)(C)C(=O)N1C2CCC1CC(c1ccc(F)cc1)C2 (stereo unspecified)	nt	nt	nt	nt	13	nt
Cc1ncc(-c2ccncc2)c(C2CCCN(C(=O)c3ccc4c(c3)OCCO4)C2)n1 (stereo unspecified)	nt	nt	nt	nt	14	nt
CCOC(=O)c1c(NC(=O)CSc2ccccc2C(=O)O)sc(C)c1C	33*	5	9	19	50	nt

Screens from PubChem.
